Results taken from PubChem BioAssay (NCATS).
Results filed as inconclusive are left out. A call without a number means that no potency is given here. Activity calls are given as the source filed them. The call rests on the fitted dose curve; in most records, active means well fitted curve in the direction sought with a large enough effect; inconclusive means small, poorly fitted or top-dose-only effect, or another doubt; inactive means no such curve, though single readings can be large; an effect the other way counts as inactive or inconclusive.

Key:
[1] = target: Luciferin 4-monooxygenase (Photinus pyralis) (UniProt P08659); assay: Biochemical firefly luciferase enzyme assay for NPC (AID 624030); further: nearly all actives have a fitted effect of over 70% in size; further: potency means the concentration at half of the fitted maximal effect; settings: purified P. pyralis luciferase, luminescence, 5 min; series mostly up to 58.6 µM
Procedure, shortened: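 Counter-screen for direct inhibition of the luciferase enzyme by approved-drug library compounds, run at 10 nM enzyme in 50 mM Tris acetate (final). Luminescence was read within 5 min of enzyme-buffer addition and normalized to PTC124 versus DMSO (0%).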

[2] = target: Glutaminase kidney isoform, mitochondrial (Homo sapiens) (UniProt O94925); assay: qHTS for Inhibitors of Glutaminase (GLS): LOPAC Validation (AID 624146); settings: glutaminase enzyme activity inhibition; series mostly up to 46.1 µM;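 further: glutamate product detected by oxidase and peroxidase coupled Amplex red fluorescence gain; nearly all actives have a fitted effect of over 60% in size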
Procedure, shortened: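 Read-out is an Amplex red fluorescence increase coupled through glutamate oxidase and HRP, measured before and after 30 min room-temperature incubation. hKGA is in 45 mM KH2PO4 (pH 8.2) with 0.02% Tween-20; glutamine added as 1mM solution.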

[3] = target: Glucagon-like peptide 1 receptor (Homo sapiens) (UniProt P43220); assay: qHTS of GLP-1 Receptor Agonists: LOPAC Validation (AID 624148); settings: GLP-1R agonist cell assay; series mostly up to 46.1 µM;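 further: higher luminescence signal means agonism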
Procedure, shortened: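 HEK293 cells stably co-expressing a cAMP-responsive luciferase reporter and a hypersensitive GLP-1R were plated 12 h at 37 °C and exposed to compounds for 4-6 hr at 37 °C, 5% CO2. Luminescence was read 12 min after adding detection reagent.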

[4] = qHTS of Nrf2 Activators: LOPAC Validation (AID 624149); settings: Nrf2/ARE reporter cell assay; series mostly up to 46.1 µM
Procedure, shortened: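 Luminescence read-out of ARE-luciferase activation: AREc32_Fluc cells treated with compounds for 24 hr at 37 deg C, then lysed with Steady-Glo for 30 min at room temperature before reading.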

[5] = target: Voltage-gated inwardly rectifying potassium channel KCNH2 (Homo sapiens) (UniProt Q12809); assay: qHTS Assay for Small Molecule Inhibitors of the Human hERG Channel Activity (AID 588834); settings: U2OS BacMam hERG, FluxOR thallium flux fluorescence; series mostly up to 46.1 µM;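 further: top concentration of the series differs between compounds; lower thallium flux fluorescence means stronger hERG block; nearly all actives have a fitted effect of over 50% in size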
Procedure, shortened: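 hERG-BacMam U2OS, 2000 cells/well; 0.7X FluxOR loading 1 hr RT dark; cpd ~10 min 37 °C; stim buffer; FDSS fluorescence 2 min @ 1 s; AC50 Hill fit.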

[6] = qHTS of Trypanosoma Brucei Inhibitors: LOPAC Validation (AID 624147); settings: purified enzyme assay, luminescence, 45 min; series mostly up to 57.5 µM
Procedure, shortened: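 Luminescence from Kinase-Glo Plus, added after a 45-minute room-temperature reaction, served as the end-point read-out. The enzyme and substrate were preincubated with compound before ADP (130 uM final) initiated turnover. Concentration-effect curves came from normalized qHTS data.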

[7] = S16 Schwann cell viability assay (CellTiter-Glo assay) (AID 624031); settings: S16 rat Schwann cells viability, 24 h; series mostly up to 57.5 µM;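 further: cellular ATP luminescence as a viability measure; nearly all actives have a fitted effect of over 70% in size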
Procedure, shortened: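 Untransfected S16 rat Schwann cells; compound 24 h, 37 °C/5% CO2; CellTiter-Glo ATP luminescence. % activity vs no-cell wells and DMSO controls (0%); concentration-effect curves classed by r2, response magnitude, activity.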

[8] = S16 Schwann cell PMP22 intronic element firefly luciferase assay (AID 624032); settings: S16 rat Schwann cells, PMP22 element FLuc, 24 h; series mostly up to 57.5 µM; further: nearly all actives have a fitted effect of over 30% in size
Procedure, shortened: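 Rat S16 Schwann cells stably carrying a PMP22 intronic element-driven Fluc reporter were seeded overnight, then exposed to compounds for 24 h at 37 °C. Luminescence was normalized to PTC124 (positive control) and DMSO (0% activity).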

Glutaminase kidney isoform, mitochondrial (Homo sapiens), sequence (O94925 whole entry, looked up, canonical isoform): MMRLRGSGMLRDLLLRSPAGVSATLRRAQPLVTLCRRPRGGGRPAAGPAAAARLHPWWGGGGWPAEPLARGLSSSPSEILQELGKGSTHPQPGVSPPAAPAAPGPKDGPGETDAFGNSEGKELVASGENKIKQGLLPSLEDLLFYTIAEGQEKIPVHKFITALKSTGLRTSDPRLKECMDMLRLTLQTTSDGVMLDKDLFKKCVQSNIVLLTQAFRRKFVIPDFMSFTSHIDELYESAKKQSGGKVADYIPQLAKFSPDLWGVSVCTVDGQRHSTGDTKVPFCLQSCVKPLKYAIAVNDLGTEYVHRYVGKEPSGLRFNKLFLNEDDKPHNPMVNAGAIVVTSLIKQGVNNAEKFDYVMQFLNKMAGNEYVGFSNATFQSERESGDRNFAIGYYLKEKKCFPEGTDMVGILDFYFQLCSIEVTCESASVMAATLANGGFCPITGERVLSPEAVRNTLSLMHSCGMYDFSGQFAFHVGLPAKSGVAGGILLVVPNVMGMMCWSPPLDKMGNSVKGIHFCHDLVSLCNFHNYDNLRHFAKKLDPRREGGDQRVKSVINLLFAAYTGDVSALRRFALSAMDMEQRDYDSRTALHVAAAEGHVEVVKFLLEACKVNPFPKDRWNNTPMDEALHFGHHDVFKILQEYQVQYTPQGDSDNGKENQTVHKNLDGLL
Glucagon-like peptide 1 receptor (Homo sapiens), sequence (P43220 whole entry, looked up): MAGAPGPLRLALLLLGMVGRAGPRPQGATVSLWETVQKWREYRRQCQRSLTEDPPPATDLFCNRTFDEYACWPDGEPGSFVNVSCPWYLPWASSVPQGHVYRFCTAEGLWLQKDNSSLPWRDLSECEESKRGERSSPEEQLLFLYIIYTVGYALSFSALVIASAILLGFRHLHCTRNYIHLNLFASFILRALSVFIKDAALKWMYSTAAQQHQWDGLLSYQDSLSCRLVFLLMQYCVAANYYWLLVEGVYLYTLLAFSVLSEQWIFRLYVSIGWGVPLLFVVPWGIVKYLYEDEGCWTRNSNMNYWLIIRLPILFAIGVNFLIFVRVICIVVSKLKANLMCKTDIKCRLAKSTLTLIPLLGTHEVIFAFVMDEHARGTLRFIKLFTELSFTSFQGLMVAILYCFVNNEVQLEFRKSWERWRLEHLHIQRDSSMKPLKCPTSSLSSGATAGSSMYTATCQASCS
Voltage-gated inwardly rectifying potassium channel KCNH2 (Homo sapiens), sequence (Q12809 whole entry, looked up): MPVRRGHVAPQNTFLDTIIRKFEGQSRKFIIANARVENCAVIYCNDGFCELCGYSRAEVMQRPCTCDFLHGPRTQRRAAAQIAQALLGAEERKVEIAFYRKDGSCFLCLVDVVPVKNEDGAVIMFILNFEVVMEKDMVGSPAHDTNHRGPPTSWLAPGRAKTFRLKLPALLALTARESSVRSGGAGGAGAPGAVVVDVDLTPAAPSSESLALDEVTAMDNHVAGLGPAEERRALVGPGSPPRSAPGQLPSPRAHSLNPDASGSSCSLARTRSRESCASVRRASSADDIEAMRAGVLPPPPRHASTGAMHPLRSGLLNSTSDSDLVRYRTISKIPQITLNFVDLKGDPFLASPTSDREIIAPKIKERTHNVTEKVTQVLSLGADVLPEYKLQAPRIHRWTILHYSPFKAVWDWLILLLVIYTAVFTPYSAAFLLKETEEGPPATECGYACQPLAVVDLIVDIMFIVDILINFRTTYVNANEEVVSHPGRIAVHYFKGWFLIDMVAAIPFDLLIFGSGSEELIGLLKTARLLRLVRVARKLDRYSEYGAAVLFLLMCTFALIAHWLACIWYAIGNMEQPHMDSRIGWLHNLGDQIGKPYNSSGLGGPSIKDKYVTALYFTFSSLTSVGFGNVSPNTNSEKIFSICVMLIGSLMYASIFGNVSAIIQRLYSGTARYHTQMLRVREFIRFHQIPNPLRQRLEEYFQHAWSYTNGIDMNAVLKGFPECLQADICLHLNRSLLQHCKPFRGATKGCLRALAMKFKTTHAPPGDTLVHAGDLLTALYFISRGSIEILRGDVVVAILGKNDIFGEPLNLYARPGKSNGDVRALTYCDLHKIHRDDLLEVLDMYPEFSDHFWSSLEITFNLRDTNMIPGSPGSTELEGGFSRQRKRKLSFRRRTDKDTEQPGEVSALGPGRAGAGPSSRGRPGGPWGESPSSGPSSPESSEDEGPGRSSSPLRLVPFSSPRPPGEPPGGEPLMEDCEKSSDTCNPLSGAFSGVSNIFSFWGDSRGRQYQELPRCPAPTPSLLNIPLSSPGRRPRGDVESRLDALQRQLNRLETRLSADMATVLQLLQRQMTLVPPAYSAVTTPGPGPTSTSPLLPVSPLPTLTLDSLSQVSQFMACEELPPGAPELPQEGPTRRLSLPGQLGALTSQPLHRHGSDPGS
Luciferin 4-monooxygenase (Photinus pyralis), sequence (P08659 whole entry, looked up): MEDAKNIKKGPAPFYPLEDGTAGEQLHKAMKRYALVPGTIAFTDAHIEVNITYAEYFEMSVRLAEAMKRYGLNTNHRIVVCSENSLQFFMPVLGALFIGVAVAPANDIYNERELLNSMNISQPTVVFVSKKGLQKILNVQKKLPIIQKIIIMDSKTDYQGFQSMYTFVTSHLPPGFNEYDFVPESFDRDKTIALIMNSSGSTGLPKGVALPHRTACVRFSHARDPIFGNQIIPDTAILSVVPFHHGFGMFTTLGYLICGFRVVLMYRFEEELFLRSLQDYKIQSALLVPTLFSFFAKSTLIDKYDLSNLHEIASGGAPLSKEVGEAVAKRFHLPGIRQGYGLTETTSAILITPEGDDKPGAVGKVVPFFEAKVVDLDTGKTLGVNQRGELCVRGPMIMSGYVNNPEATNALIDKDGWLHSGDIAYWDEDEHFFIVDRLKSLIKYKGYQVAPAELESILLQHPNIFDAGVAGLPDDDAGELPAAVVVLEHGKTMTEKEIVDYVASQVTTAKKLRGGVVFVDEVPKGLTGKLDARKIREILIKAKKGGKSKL

CNC(=O)c1ccccc1Sc1ccc2c(/C=C/c3ccccn3)n[nH]c2c1
Potency [1]: 510 nM (active)

CCN(CC)CCCC(C)Nc1ccnc2cc(Cl)ccc12 (stereo unspecified)
outcome [2]: inactive | outcome [3]: inactive | outcome [4]: inactive

Cc1cccc(-c2[nH]c(C(C)(C)C)nc2-c2ccc3nccnc3c2)n1
outcome [2]: inactive | outcome [3]: inactive | outcome [4]: inactive

c1ccc([C@H]2CN3CCSC3=N2)cc1
Potency [5]: inactive | outcome [2]: inactive | outcome [3]: inactive | outcome [4]: inactive

Cc1cnc(NC(=O)C2=C(O)c3ccccc3S(=O)(=O)N2C)s1
Potency [5]: inactive | Potency [1]: inactive | outcome [2]: inactive | outcome [6]: inactive | outcome [4]: inactive

OC(CCN1CCCCC1)(c1ccccc1)C1CC2C=CC1C2 (stereo unspecified)
Potency [1]: inactive | outcome [2]: inactive | outcome [3]: inactive | outcome [4]: inactive

Cc1oncc1C(=O)Nc1ccc(C(F)(F)F)cc1
Potency [5]: inactive | Potency [7]: inactive | Potency [8]: inactive | outcome [2]: inactive | outcome [3]: inactive | outcome [4]: inactive
